The campaign covered roughly 5,500 compounds. About 2,000 (36%) were called active. Roughly 18% stayed inconclusive and do not appear here. Rule as the data show it: active = normalized growth mostly below about 0.91 (no sharp cut-off); inconclusive = no clear call, values can overlap the other calls; inactive = mostly above about 0.92. This is one part of the list.
Test: chemical genetic growth profiling, strain panel (AID 1159580);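 also: tested at 20 µM; growth read once vehicle control cultures reached saturation at 30 °C; 1 = growth at the plate median or of vehicle wells; lower values mean less growth of the strain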
Settings: growth OD

Measured: normalized growth

NCC(N)C(=O)c1ccccc1 (stereo not drawn)
inactive: S. cerevisiae deletion strains, locus YJR043C, strain POL32, active compounds read low 1.01 | S. cerevisiae deletion strains, locus YJR066W, strain TOR1, active compounds read low 0.969 | S. cerevisiae deletion strains, locus YKL009W, strain mrt4, active compounds read low 1.1 | S. cerevisiae deletion strains, locus YKL068W, active compounds read low 1.03 | S. cerevisiae deletion strains, locus YKL085W, strain MDH1 (second series), active compounds read low 1.02 | S. cerevisiae deletion strains, locus YKL085W, strain MDH1, active compounds read low 1.02 | S. cerevisiae deletion strains, locus YKL160W, strain elf1, active compounds read low 1.02 | S. cerevisiae deletion strains, locus YKL190W, strain CNB1, active compounds read low 1.01 | S. cerevisiae deletion strains, locus YKR001C, strain vps1, active compounds read low 0.979 | S. cerevisiae deletion strains, locus YKR026C, strain gcn3, active compounds read low 1.02 | S. cerevisiae deletion strains, locus YKR091W, strain srl3, active compounds read low 1.02 | S. cerevisiae deletion strains, locus YLL001W, strain dnm1, active compounds read low 1.02 | S. cerevisiae deletion strains, locus YLL026W, active compounds read low 1.03 | S. cerevisiae deletion strains, locus YLL041C, strain sdh2, active compounds read low 1.02 | S. cerevisiae deletion strains, locus YLR027C, strain aat2, active compounds read low 1.03 | S. cerevisiae deletion strains, locus YLR039C, strain RIC1, active compounds read low 1.04 | S. cerevisiae deletion strains, locus YLR058C, strain SHM2, active compounds read low 1.01 | S. cerevisiae deletion strains, locus YLR102C, strain apc9, active compounds read low 0.992 | S. cerevisiae deletion strains, locus YLR113W, strain HOG1, active compounds read low 0.949 | S. cerevisiae deletion strains, locus YLR221C, strain rsa3, active compounds read low 1.04 | S. cerevisiae deletion strains, locus YLR258W, strain gsy2, active compounds read low 1 | S. cerevisiae deletion strains, locus YLR262C, strain YPT6 (second series), active compounds read low 1.03 | S. cerevisiae deletion strains, locus YLR262C, strain YPT6, active compounds read low 1.06 | S. cerevisiae deletion strains, locus YLR268W, strain sec22, active compounds read low 0.991 | S. cerevisiae deletion strains, locus YLR320W, strain mms22, active compounds read low 1.04 | S. cerevisiae deletion strains, locus YLR330W, strain CHS5, active compounds read low 1.04 | S. cerevisiae deletion strains, locus YLR342W, strain FKS1 (second series), active compounds read low 0.985 | S. cerevisiae deletion strains, locus YLR342W, strain FKS1, active compounds read low 1.01 | S. cerevisiae deletion strains, locus YLR357W, strain rsc2, active compounds read low 1.03 | S. cerevisiae deletion strains, locus YLR370C, strain arc18, active compounds read low 1.05 | S. cerevisiae deletion strains, locus YLR371W, strain rom2, active compounds read low 1 | S. cerevisiae deletion strains, locus YLR384C, strain iki3, active compounds read low 1.03 | S. cerevisiae deletion strains, locus YLR418C, strain cdc73, active compounds read low 0.987 | S. cerevisiae deletion strains, locus YML016C, strain PPZ1, active compounds read low 1 | S. cerevisiae deletion strains, locus YML032C, strain rad52, active compounds read low 1.01 | S. cerevisiae deletion strains, locus YML120C, strain ndi1, active compounds read low 1 | S. cerevisiae deletion strains, locus YML124C, strain tub3, active compounds read low 1.01 | S. cerevisiae deletion strains, locus YMR058W, strain fet3, active compounds read low 1.05 | S. cerevisiae deletion strains, locus YMR078C, strain ctf18, active compounds read low 1.01 | S. cerevisiae deletion strains, locus YMR125W, strain sto1, active compounds read low 1.01 | S. cerevisiae deletion strains, locus YMR129W, active compounds read low 1.04 | S. cerevisiae deletion strains, locus YMR205C, strain PFK2, active compounds read low 1.06 | S. cerevisiae deletion strains, locus YMR223W, strain ubp8, active compounds read low 1.04 | S. cerevisiae deletion strains, locus YMR231W, strain pep5, active compounds read low 1.03 | S. cerevisiae deletion strains, locus YMR307W, strain GAS1, active compounds read low 0.964 | S. cerevisiae deletion strains, locus YNL067W, strain RPL9B, active compounds read low 1 | S. cerevisiae deletion strains, locus YNL071W, strain lat1, active compounds read low 1.02 | S. cerevisiae deletion strains, locus YNL153C, strain GIM3, active compounds read low 1.01 | S. cerevisiae deletion strains, locus YNL183C, strain NPR1, active compounds read low 0.901 | S. cerevisiae deletion strains, locus YNL209W, strain ssb2, active compounds read low 1.03 | S. cerevisiae deletion strains, locus YNL233W, strain BNI4, active compounds read low 1.02 | S. cerevisiae deletion strains, locus YNL248C, strain rpa49, active compounds read low 1.03 | S. cerevisiae deletion strains, locus YNL250W, strain rad50, active compounds read low 1.02 | S. cerevisiae deletion strains, locus YNL271C, strain bni1, active compounds read low 1.01 | S. cerevisiae deletion strains, locus YNL298W, strain CLA4, active compounds read low 1.01 | S. cerevisiae deletion strains, locus YNL307C, strain MCK1, active compounds read low 0.996 | S. cerevisiae deletion strains, locus YNL322C, strain KRE1 (second series), active compounds read low 1.01 | S. cerevisiae deletion strains, locus YNL322C, strain KRE1, active compounds read low 1.01 | S. cerevisiae deletion strains, locus YNR049C, strain mso1, active compounds read low 1.03 | S. cerevisiae deletion strains, locus YNR052C, strain pop2, active compounds read low 0.994 | S. cerevisiae deletion strains, locus YOL012C, strain htz1 1.74 | S. cerevisiae deletion strains, locus YOL147C, strain pex11, active compounds read low 0.993 | S. cerevisiae deletion strains, locus YOR001W, strain rrp6, active compounds read low 1.04 | S. cerevisiae deletion strains, locus YOR061W, strain CKA2, active compounds read low 1.01 | S. cerevisiae deletion strains, locus YOR069W, strain VPS5, active compounds read low 1.01 | S. cerevisiae deletion strains, locus YOR070C, strain gyp1, active compounds read low 1.04 | S. cerevisiae deletion strains, locus YOR080W, strain dia2, active compounds read low 1.05 | S. cerevisiae deletion strains, locus YOR083W, strain WHI5, active compounds read low 1.02 | S. cerevisiae deletion strains, locus YOR106W, strain vam3, active compounds read low 1.02 | S. cerevisiae deletion strains, locus YOR136W, strain idh2, active compounds read low 1.01 | S. cerevisiae deletion strains, locus YOR144C, strain elg1, active compounds read low 0.996 | S. cerevisiae deletion strains, locus YOR184W, strain ser1, active compounds read low 0.994 | S. cerevisiae deletion strains, locus YOR231W, strain MKK1, active compounds read low 0.962 | S. cerevisiae deletion strains, locus YOR265W, strain rbl2, active compounds read low 1.05 | S. cerevisiae deletion strains, locus YOR270C, strain vph1, active compounds read low 1.11 | S. cerevisiae deletion strains, locus YOR290C, strain snf2, active compounds read low 1 | S. cerevisiae deletion strains, locus YOR316C, strain cot1, active compounds read low 0.993 | S. cerevisiae deletion strains, locus YPL051W, strain arl3, active compounds read low 1.04 | S. cerevisiae deletion strains, locus YPL078C, strain atp4, active compounds read low 1.02 | S. cerevisiae deletion strains, locus YPL106C, strain sse1, active compounds read low 1.01 | S. cerevisiae deletion strains, locus YPL240C, strain hsp82, active compounds read low 1.02 | S. cerevisiae deletion strains, locus YPL256C, strain CLN2, active compounds read low 0.96 | S. cerevisiae deletion strains, locus YPR119W, strain clb2, active compounds read low 0.999 | S. cerevisiae deletion strains, locus YPR141C, strain kar3, active compounds read low 1.01 | S. cerevisiae deletion strains, locus YPR163C, strain tif3, active compounds read low 0.995 | S. cerevisiae deletion strains, locus YPR167C, strain met16, active compounds read low 1.01 | S. cerevisiae deletion strains, strain wtn01, active compounds read low 0.999 | S. cerevisiae strains, strain wild type, active compounds read low 1.02
